From PubChem BioAssay
USP2a inh = USP2a (human) protease inhibition | O75604 | USP2 core, Ub-CHOP2 coupled fluorogenic reporter, 485/531 | Potency, µM (doses to about 38.3 µM), for inactives: at the highest dose activity change, negative = inhibition, actives largely listed as inhibitors | 0.01% of 330,000 active;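 note: plate controls were DMSO wells for no effect and full inhibition by NEM control for full effect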
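Cell-free coupled assay: 10nM USP2 core preincubated 30min RT with compound in Tris-HCl pH 8.0/CaCl2/CHAPS buffer, then 25nM Ub-CHOP2 and 25nM reporter substrate; fluorescence (Ex 485/Em 531) read after 60min RT, normalized to NEM inhibition, concentration-response curves fitted.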
Eya2 inh = Eya2 (human) phosphatase inhibition | O00167 | AID 488837 | Potency, µM (highest dose often 76.9 µM), inactives show top-dose activity, negative = inhibition, usual class: inhibitors | 0.006% of 330,000 active | recombinant Eya2, OMFP fluorescence dephosphorylation (OMFP is methylfluorescein phosphate); note: % is set by controls: 0 for no effect and ±100 for the full control effect
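Eya2 (0.2 uM) preincubated 10 min at ambient with compound, then OMFP substrate added at 50 uM; 10 min reaction in 50 mM HEPES pH 7.5, 50 mM NaCl, 5 uM MgCl2, 0.05% BSA, 1 mM DTT. Fluorescence read at Ex 485/Em 525 nm.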
ClpP mod = qHTS Assay for Activators of ClpP | purified B. subtilis ClpP, FRET peptide cleavage, 20 min | ATP-dependent Clp protease proteolytic subunit (Bacillus subtilis (strain 168)), P80244 | 1.9% of 340,000 active | Potency, µM (highest dose often 57.5 µM), inactives show top-dose activity change, negative = active; active = well fitted falling curve with a large enough effect; note: the source files actives as falling curves though it sought activators and does not explain the sign; nearly all actives have a fitted effect of over 65% in size
Target sequence (P80244 whole entry, looked up): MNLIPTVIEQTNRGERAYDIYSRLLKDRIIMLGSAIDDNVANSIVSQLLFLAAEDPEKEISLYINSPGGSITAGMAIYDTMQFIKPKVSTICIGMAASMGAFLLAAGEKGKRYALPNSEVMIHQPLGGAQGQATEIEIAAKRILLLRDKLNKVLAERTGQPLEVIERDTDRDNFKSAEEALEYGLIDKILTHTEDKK
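FRET quenching reversal measured ClpP activation: 10 microg/mL B. subtilis ClpP at pH 8 with the FRET-FV decapeptide, read at 430 nm after 320 nm excitation. The 20-min minus 0-min signal was scaled between DMSO/no-enzyme wells and ADEP (5.8 microM final).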
GALK inhibitor = galactokinase (human) inhibition; Potency, µM (titrated, usually from 57.5 µM), inactives show top-dose activity change, negative = inhibition, actives largely listed as inhibitors; Purified GALK, Kinase-Glo residual ATP luminescence; AID 1868; 0.007% of 270,000 active; note: % is set by controls: 0 for no effect and ±100 for the full control effect
Target sequence (P51570 whole entry, looked up): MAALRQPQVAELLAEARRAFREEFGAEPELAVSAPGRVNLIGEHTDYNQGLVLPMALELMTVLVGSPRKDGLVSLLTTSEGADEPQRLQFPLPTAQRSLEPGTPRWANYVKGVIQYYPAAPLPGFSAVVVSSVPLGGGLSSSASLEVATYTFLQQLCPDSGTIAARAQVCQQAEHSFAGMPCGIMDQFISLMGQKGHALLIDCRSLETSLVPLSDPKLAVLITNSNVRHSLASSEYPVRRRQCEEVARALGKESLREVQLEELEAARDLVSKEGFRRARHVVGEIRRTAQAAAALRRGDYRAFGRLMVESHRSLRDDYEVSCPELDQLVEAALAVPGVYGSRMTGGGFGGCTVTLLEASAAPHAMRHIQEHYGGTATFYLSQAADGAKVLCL
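GALK at 5 nM final was combined with compound, 35 uM ATP and 100 uM galactose in HEPES pH8.0 with MgCl2 and DTT. The reaction ran one hour at room temperature before luminescent ATP detection.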
Numbers without * were called inactive; ? = inconclusive; nt = no result given. The sample as a whole holds a higher share of hits than the screen did. Unless noted, calls come from the whole dose curve; as a rule, active = well fitted inhibition curve with a large enough effect; inconclusive = small, poorly fitted or top-dose-only effect, or effect the other way; inactive = flat fitted curve, though single readings scatter. Potency is the fitted concentration of half-maximal effect.

SMILES | USP2a inh | Eya2 inh | ClpP mod | GALK inhibitor
COc1ccc(N2C(=O)c3ccccc3NC2c2ccc(OC)c(COc3ccccc3F)c2)cc1 (stereo not given) | nt | nt | 4% | nt
CCOC(=O)N1CCN(S(=O)(=O)c2ccc(C(=O)Nc3nc4ccc(F)cc4s3)cc2)CC1 | 1% | -21% | 6% | -4%
O=C(Nc1ccc(C(F)(F)F)cc1)C1(c2ccccc2)CC1 | 3% | 2% | 0% | -1%
CC(C)(C)NC(=O)NC(=O)COC(=O)CNC(=O)c1cccc(F)c1 | 1% | -9% | 1% | 3%
COc1ccc2nc(CC(C)(C)CC(=O)O)c[n+]([O-])c2c1 | 2% | 4% | 16µM* | 0%
CCOC(=O)CSc1nc2c(cnn2-c2ccc(F)cc2)c(=O)[nH]1 | 2% | 13% | nt | -3%
OCc1cn(-c2ccccc2)nc1-c1ccc2c(c1)OCCO2 | 1% | -1% | 28µM* | -2%
COc1ccc(C2Nc3ccccc3C(=O)N2c2ccc(F)cc2)cc1CSc1ccccn1 (stereo not given) | -5% | 1% | 8.9µM* | -3%
O=C(NCc1ccccn1)c1coc(=O)c(Br)c1 | 1% | 3% | 16µM* | 0%
COc1cccc(-n2c(SCC(N)=O)nc3c(oc4ccccc43)c2=O)c1 | nt | nt | -2% | nt
COC(=O)CSc1nc(-c2ccccc2)cc(-c2ccco2)c1C#N | -10% | -9% | 25µM* | -1%
Cc1ccnc(NC(=O)C2CCN(S(=O)(=O)c3ccc(Cl)c(C(F)(F)F)c3)CC2)c1 | 0% | 23% | 32µM* | nt
Cc1ccc(C)c(NC(=O)c2ccc3ccccc3n2)c1 | 2% | -2% | 35µM* | 3%
CC(=O)NCCC(=O)Nc1sc2c(c1-c1nc3ccccc3[nH]1)CCCC2 | -1% | -7% | ? | -3%
COc1ccc(Cl)cc1NC(=O)CN(C)C(=O)CN1C(=O)NC(C)(c2ccc3ccccc3c2)C1=O (stereo not given) | nt | nt | -5% | nt
O=C(NCc1ccc(C(F)(F)F)cc1)c1ccc(-c2ccc(F)c(F)c2)c2ccoc12 | nt | nt | 28µM* | nt
COc1ccc(/C=C2\SC(=O)N(CCNC(=O)Cc3coc4cc(OC)ccc34)C2=O)cc1 | 0% | 1% | 13% | -2%
Cc1cc2nc(-c3ccc(NC(=O)C(C)C)cc3)oc2cc1C | 3% | 0% | 31% | 0%
O=c1c2c(nc3c(-c4ccc(Cl)cc4)c[nH]n13)CCC2 | 0% | 0% | nt | 1%
CC(C)(C)c1ccc(C2(C)NC(=O)N(CC(=O)c3ccc[nH]3)C2=O)cc1 (stereo not given) | 3% | -17% | -1% | -4%
Clc1nc(Nc2ccccc2)nc(Nc2ccccc2)n1 | 0% | -13% | 32µM* | 0%
COc1ccc(OC)c(S(=O)(=O)N2CCC3(CC2)CC(=O)c2ccccc2O3)c1 | -2% | -9% | ? | nt
Brc1ccccc1-c1cnco1 | 2% | 5% | nt | -2%
COc1ccc2oc(-c3ccc(NC(=O)c4ccc(Cl)cc4Cl)cc3)nc2c1 | nt | nt | 35µM* | nt
O=c1c2sc(-c3ccccc3)cc2nc2n1CCC2 | 0% | 1% | 22µM* | 0%
SMILES | USP2a inh | Eya2 inh | ClpP mod | GALK inhibitor
COC(=O)C[C@H]1CC[C@@H](NS(=O)(=O)c2ccccc2)[C@@H](CO)O1 | nt | nt | -1% | nt
Cc1cccc(NC(=O)Cn2c(/C=C/c3ccccc3)nc3ccccc32)c1 | -3% | 8% | 32µM* | 1%
COc1cc(C)c(-c2cc(C(=O)O)c(C)o2)cc1C(C)C | 2% | -4% | -16% | 1%
CC1(C)C2CCC1(CS(=O)(=O)N1CCCC1C(=O)O)C(=O)C2 (stereo not given) | 2% | -7% | 2% | nt
COc1ccc(-c2oc3ncnc(N)c3c2-c2ccccc2)cc1 | 0% | -3% | 35µM* | -1%
CCn1cnc2sc(C(=O)Nc3ccccc3OC)c(C)c2c1=O | 9% | 8% | -5% | 1%
OCCC1CN(Cc2cccc3nccnc23)CCN1Cc1ccc(F)c(F)c1 (stereo not given) | 1% | 9% | nt | -1%
COC(=O)c1cc(OC)c(OC)cc1NC(=O)Nc1ccc(OC)cc1 | 2% | 15% | 25µM* | -3%
Nc1ncn([C@@H]2O[C@H](CO)[C@@H](O)[C@H]2O)c(=O)n1 | 1% | 1% | -1% | nt
CC(=O)c1cccc(NC(=O)C2CCN(c3ncnc4c3nc3n4CCCCC3)CC2)c1 | nt | nt | -1% | nt
COc1cc(CC(NC(C)=O)C(=O)NC2CCN(c3nc(C)cc(C)c3C#N)CC2)cc(OC)c1 (stereo not given) | 2% | -14% | ? | 0%
CC(C)(C)NC(=O)C(c1cccnc1)N(C(=O)c1csnn1)c1ccccc1 (stereo not given) | 1% | -8% | 3% | -1%
CCCCCNc1nc(-c2ccccc2)nc(-n2ccnc2)n1 | 0% | -9% | 25µM* | -2%
CCOCCCNC(=O)c1cnc2sc(N3CCCCCC3)nn2c1=O | nt | nt | 16µM* | nt
COC(=O)C1=C(C)NC2=C(C(=O)CC(C)(C)C2)C1c1ccccn1 (stereo not given) | 4% | -13% | 28µM* | 0%
O=C(Nc1nc2ccccc2s1)c1cc(-c2ccccc2)nn1-c1ccccc1 | 0% | -1% | 28µM* | -2%
O=C(C[n+]1cccc(O)c1)Nc1ccc(Br)cc1 | 4% | 17% | 28µM* | 12%
COc1c(C)cccc1C(=O)Nc1ccc(Cl)c(-c2nc3cc(C)ccc3o2)c1 | nt | nt | 25µM* | nt
Cc1cn2c(nc(=O)c3cccnc32)s1 | -7% | -16% | 16µM* | 1%
O=C1c2ccc3c4c(ccc(c24)C(=O)N1NC(=O)C(F)(F)F)CC3 | 0% | 5% | 35µM* | 2%
CCCCc1[nH]c(=O)c(C#N)c2c1CCCC2 | 1% | 15% | 25µM* | -1%
COc1ccc(-n2ncc3c(NC(C)C)ncnc32)cc1 | 3% | -4% | -24% | 2%
O=P(Cc1ccccc1)(Cc1ccccc1)c1ccccc1 | nt | nt | 32µM* | nt
Cc1cc(NC(=O)c2cc(-c3ccc(Cl)c(Cl)c3)on2)n(-c2ccccc2)n1 | nt | nt | 0% | nt
Cc1noc(C)c1C(=O)OCC(=O)C12CC3CC(CC(C3)C1)C2 | 4% | 0% | 1% | 0%
SMILES | USP2a inh | Eya2 inh | ClpP mod | GALK inhibitor
CC(C)Oc1ccc(/C=N/NC(=O)c2ccc(N(Cc3ccccc3)S(C)(=O)=O)cc2)cc1 | 2% | -6% | -18% | nt
COc1ccc(C)cc1NC(=O)COC(=O)c1ccccc1SCC(=O)N1CCCC1 | 1% | -9% | 28µM* | nt
COc1cc(C=Nc2ccccc2C(=O)Nc2ccccc2)cc(OC)c1OC | 3% | -6% | 25µM* | nt
C=CC(=O)NCC1OCCc2ccccc21 (stereo not given) | 3% | 1% | nt | -2%
CCOC(=O)c1nn(-c2ccccc2)c(=O)cc1OCC(=O)Nc1cccc(OC)c1 | 1% | -13% | 3% | nt
Cc1cccn2c(=O)c3cc(C(=O)NCc4ccco4)c(=N)n(C(C)C)c3nc12 | -1% | 7% | 14µM* | 0%
